Assay results published in PubChem BioAssay.
The source made the active and inactive calls.

Assays:
[1] = test system: PRMT1 (protein arginine N-methyltransferase 1); experiment: PRMT1 binders on small-molecule microarrays, primary screen, biochemical, small-molecule microarray, 635 nm fluorescence (AID 1088); conditions: small-molecule microarray binding, higher = more signal;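 note: binding of Prmt1 protein to compounds spotted on small-molecule microarray slides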
[2] = yeast growth modulation, basal conditions, primary screen, YJM789 clinical isolate, OD600, 24 h (AID 1089);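 note: growth of clinical yeast isolate S. cerevisiae YJM 789 seeded 1000 cells per well; test concentration not given here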; conditions: S. cerevisiae YJM789 growth, higher = more signal, called active from +8 up or from −8 down
[3] = fission yeast growth modulation, primary screen, strain 972, OD600, 24 h, no modulator (AID 1090);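 note: basal condition with compound alone and no growth modifier present; test concentration not given here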; conditions: S. pombe 972 growth, higher = more signal, called active from +8 up or from −8 down
[4] = S. cerevisiae growth modulation with rapamycin, primary screen, strain BY4716, OD600, 96 h (AID 1091); conditions: higher = more signal, called active from +8 up or from −8 down; note: test concentration not given here
[5] = target: Torsin-1A-interacting protein 2 (Homo sapiens) (UniProt Q8NFQ8); experiment: LULL1 binders on small-molecule microarray, primary screen, cell lysate, human LULL1 lysate, 635/667 nm fluorescence (AID 1092); conditions: hLULL1 lysate binding, 635 nm fluorescence, higher = more signal;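 note: probe is lysate of COS7 cells overexpressing human LULL1; score merges per-feature 667 nm fluorescence with signal-to-noise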
[6] = E. coli growth modulation, two-sided OD650, primary screen, E. coli filamentation project, strain DRC41, 24 h (AID 1093); conditions: OD650, 24 h, higher = more signal, called active from +8 up or from −8 down;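 note: MC1000 strain lacking acrAB efflux and sulA so SOS filamentation is blocked; test concentration not given here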
[7] = small-molecule microarray binders of probe aLefty2, primary screen, biochemical, biotinylated probe, 635/667 nm fluorescence (AID 1094); conditions: higher = more signal;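 note: score merges spot fluorescence near 667 nm with spot signal-to-noise ratio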
[8] = test system: Noggin (protein binding on small-molecule microarray); experiment: Noggin binders on small-molecule microarray, primary screen, biochemical, 635/667 nm fluorescence (AID 1095); conditions: 635 nm fluorescence, higher = more signal;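 note: score merges 667 nm feature fluorescence with signal to noise over triplicate slides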
[9] = target: Neurogenic locus notch homolog protein 3 (Homo sapiens) (UniProt Q9UM47); experiment: NOTCH3 binders on small-molecule microarray, primary screen, biochemical, 635/667 nm fluorescence (AID 1096); conditions: NOTCH3 binding, 635 nm fluorescence, higher = more signal
[10] = small-molecule microarray binders of probe aEGFR, primary screen, biochemical, biotinylated probe, 635/667 nm fluorescence (AID 1097); conditions: higher = more signal;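 note: probe is a biotinylated anti-EGFR antibody binding compounds printed on slides; score combines fluorescence near 667 nm and signal to noise of each spot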

Torsin-1A-interacting protein 2 (Homo sapiens), sequence (Q8NFQ8 whole entry, looked up): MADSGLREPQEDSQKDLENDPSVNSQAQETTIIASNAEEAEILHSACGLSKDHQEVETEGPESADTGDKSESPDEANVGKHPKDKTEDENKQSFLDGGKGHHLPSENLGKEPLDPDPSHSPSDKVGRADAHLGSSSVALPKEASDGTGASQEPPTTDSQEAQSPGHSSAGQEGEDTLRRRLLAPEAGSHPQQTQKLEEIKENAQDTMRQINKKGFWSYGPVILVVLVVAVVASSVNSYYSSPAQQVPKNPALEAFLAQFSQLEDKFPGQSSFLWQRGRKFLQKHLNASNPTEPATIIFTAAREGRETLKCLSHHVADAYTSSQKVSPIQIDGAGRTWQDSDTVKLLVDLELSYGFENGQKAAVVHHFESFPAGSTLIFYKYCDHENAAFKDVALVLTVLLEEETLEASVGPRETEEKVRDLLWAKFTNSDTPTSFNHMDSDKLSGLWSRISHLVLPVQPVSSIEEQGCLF
Neurogenic locus notch homolog protein 3 (Homo sapiens), sequence (Q9UM47 whole entry, looked up): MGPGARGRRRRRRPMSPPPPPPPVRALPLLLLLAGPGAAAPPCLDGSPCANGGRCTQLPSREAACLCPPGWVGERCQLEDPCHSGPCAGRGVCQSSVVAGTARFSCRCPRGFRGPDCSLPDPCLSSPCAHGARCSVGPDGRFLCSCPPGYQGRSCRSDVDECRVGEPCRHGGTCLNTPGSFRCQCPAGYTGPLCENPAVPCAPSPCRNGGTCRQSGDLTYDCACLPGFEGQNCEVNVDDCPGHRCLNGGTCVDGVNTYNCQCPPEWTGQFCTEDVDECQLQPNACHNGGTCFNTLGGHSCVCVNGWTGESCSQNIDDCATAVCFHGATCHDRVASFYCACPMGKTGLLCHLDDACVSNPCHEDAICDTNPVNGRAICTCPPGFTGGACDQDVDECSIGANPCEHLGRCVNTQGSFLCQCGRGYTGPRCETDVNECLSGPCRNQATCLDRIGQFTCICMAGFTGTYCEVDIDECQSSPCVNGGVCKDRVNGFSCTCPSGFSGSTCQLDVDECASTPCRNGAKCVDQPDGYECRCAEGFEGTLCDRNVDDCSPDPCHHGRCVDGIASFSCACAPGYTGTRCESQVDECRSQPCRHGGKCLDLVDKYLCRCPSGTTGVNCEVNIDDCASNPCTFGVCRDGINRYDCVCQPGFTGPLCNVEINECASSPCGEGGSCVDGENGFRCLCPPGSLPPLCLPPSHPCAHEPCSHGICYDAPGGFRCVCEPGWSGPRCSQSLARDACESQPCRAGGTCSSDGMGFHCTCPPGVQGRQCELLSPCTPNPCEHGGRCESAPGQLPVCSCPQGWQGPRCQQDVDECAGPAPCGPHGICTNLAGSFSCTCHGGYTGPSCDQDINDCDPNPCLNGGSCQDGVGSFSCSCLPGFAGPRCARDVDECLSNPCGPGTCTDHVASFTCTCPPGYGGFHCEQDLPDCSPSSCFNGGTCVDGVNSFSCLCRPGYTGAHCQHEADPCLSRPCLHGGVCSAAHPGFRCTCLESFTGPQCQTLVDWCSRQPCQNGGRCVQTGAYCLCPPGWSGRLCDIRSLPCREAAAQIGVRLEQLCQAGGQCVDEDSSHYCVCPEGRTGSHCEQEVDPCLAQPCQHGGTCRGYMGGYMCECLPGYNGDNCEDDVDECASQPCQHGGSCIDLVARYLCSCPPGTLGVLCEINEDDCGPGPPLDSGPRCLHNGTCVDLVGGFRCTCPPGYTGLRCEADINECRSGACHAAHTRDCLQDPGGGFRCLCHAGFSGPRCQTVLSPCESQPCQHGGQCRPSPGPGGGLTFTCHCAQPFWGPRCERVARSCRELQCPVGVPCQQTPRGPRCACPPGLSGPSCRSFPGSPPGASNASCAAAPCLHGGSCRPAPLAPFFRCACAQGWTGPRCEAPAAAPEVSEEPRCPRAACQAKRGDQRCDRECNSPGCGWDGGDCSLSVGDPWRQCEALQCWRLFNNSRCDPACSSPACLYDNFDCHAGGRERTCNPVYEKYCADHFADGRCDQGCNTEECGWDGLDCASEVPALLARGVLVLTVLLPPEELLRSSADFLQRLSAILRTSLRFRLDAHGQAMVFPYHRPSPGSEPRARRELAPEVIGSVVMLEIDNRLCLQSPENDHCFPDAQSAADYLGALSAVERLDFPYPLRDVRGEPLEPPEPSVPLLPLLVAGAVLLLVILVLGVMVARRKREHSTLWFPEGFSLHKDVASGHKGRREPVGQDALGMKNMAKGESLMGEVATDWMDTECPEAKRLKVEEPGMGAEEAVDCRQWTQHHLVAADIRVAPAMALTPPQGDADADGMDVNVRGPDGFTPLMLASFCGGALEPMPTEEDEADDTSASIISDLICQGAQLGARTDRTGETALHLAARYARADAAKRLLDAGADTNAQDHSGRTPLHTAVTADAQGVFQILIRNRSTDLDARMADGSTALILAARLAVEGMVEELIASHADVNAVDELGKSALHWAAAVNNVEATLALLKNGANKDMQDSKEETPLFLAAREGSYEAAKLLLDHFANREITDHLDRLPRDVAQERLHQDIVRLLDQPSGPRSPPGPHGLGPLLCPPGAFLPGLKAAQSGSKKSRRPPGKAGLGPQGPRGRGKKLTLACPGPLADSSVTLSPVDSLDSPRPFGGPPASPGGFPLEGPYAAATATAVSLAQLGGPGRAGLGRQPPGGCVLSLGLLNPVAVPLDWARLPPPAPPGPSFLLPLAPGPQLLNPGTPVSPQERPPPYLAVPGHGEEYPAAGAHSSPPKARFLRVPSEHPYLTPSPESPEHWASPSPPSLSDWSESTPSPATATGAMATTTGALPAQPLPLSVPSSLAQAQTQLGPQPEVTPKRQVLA

Row | SMILES | composite z-score [1] | z-score [2] | z-score [3] | z-score [4] | composite z-score [5] | z-score [6] | composite z-score [7] | composite z-score [8] | composite z-score [9] | composite z-score [10]
1 | COCCCN1C(=O)[C@@]2(Cc3ccccc31)c1ccccc1C(=O)N(Cc1ccccc1C(F)(F)F)[C@H]2c1ccc(CO)cc1 | 0.979 | 1.19 (inactive) | 0.339 (inactive) | -1.41 (inactive) | 2.51 | -0.253 (inactive) | -0.143 | 0.992 | 0.627 | -0.121
2 | CN(C)CCCCCCNC(=O)[C@@H]1C[C@@H]2C(=O)N[C@@H](CCCCN)C(=O)N2[C@@H]1c1cccc(OCCO)c1 | 1.55 | -5.46 (inactive) | -5.83 (inactive) | -1.3 (inactive) | 4.63 | 0.0508 (inactive) | 1.65 | 1.8 | 1.02 | 1.02
3 | COC(=O)c1c(CC[C@@H](CO)NC(=O)N[C@@H](C)Cn2cc(C3(O)CCCCC3)nn2)oc(C(C)=O)c1C(=O)OC | 1.54 | 0.34 (inactive) | -0.261 (inactive) | 0.107 (inactive) | 1.16 | -0.338 (inactive) | 0.0621 | 1.16 | 1.05 | 0.173
4 | CCCC#C[Si](O[C@H](CC)c1cn([C@H](CO)Cc2ccccc2)nn1)(C(C)C)C(C)C | 0.869 | -0.843 (inactive) | -10.7 (active) | -2.6 (inactive) | 1.48 | 0.858 (inactive) | 0.0166 | 0.681 | 0.584 | -0.0563
5 | [N-]=[N+]=NCc1ccccc1C[C@@]1(C(=O)NCC(O)CO)N=C(c2ccc(OCCCO)cc2)O[C@@H]1c1ccccc1N=[N+]=[N-] (stereo not given in full) | 1.53 | -1.01 (inactive) | -0.348 (inactive) | 1.99 (inactive) | 3.53 | 1.73 (inactive) | 0.36 | 0.633 | 0.618 | 0.118
6 | O=C(NCc1ccccc1)[C@@H]1c2ccccc2C(=O)N(CC23CC4CC(CC(C4)C2)C3)[C@H]1c1ccc(CO)cc1 | 1.55 | -0.52 (inactive) | -0.0538 (inactive) | 0.988 (inactive) | 2.9 | -0.668 (inactive) | -0.225 | 1.72 | 1.05 | -0.137
7 | CN1C(=O)C2C=CC(C(O)c3cc(C(F)(F)F)cc(C(F)(F)F)c3)N(N3CCCCC3)C2C1=O (stereo not given) | 1.34 | 1.69 (inactive) | 0.763 (inactive) | 1.63 (inactive) | 2.65 | -0.627 (inactive) | 0.254 | -0.297 | 0.688 | 0.153
8 | NCCCCCNC(=O)[C@@H]1C[C@@H]2C(=O)N[C@@H](Cc3ccccc3)C(=O)N2[C@@H]1c1cccc(OCCO)c1 | 0.715 | 0.653 (inactive) | -0.175 (inactive) | 0.68 (inactive) | 1.8 | -0.47 (inactive) | -0.0075 | 0.363 | -0.448 | -0.218
9 | C=CC[C@]1(C(=O)N2CCCCC2)N=C(c2ccc(OCCCO)cc2)O[C@H]1c1ccccc1 | 1.58 | -1.97 (inactive) | -5.54 (inactive) | -2.04 (inactive) | 3.21 | 1.14 (inactive) | 0.495 | 1.06 | 0.369 | 0.35
10 | O=C(O)[C@@]1(CCS(=O)(=O)c2ccccc2)COC(c2ccc(OCCCO)cc2)=N1 | -0.16 | 0.608 (inactive) | -2.3 (inactive) | -0.717 (inactive) | 2.76 | -0.16 (inactive) | 0.188 | -0.754 | -0.395 | -0.0828
11 | COc1ccc(CCNC(=O)[C@@]2(Sc3ccc(C)cc3)CC(=O)N(C3CCCCC3)[C@@H]2c2ccc(CO)cc2I)cc1 | 1.42 | -1.11 (inactive) | 0.0408 (inactive) | 0.766 (inactive) | 2.71 | -0.0209 (inactive) | -0.0823 | 0.53 | 1.1 | 0.0414
12 | C=CCC(OC(C)=O)[C@@H]1[C@@H](N(Cc2ccc(-c3ccccc3)cc2)C(=O)Cc2ccc(F)cc2)c2cc(OCCCO)ccc2N1C(=O)c1ccc(-c2ccccc2)cc1 (stereo not given in full) | -0.838 | -2.19 (inactive) | -0.379 (inactive) | -0.694 (inactive) | -0.404 | 0.996 (inactive) | 0.0631 | -0.237 | -0.239 | -0.0372
13 | CC(C)(C)OC(=O)CC[C@@]1(C(=O)NCCN2CCOCC2)N=C(c2ccc(OCCCO)cc2)O[C@@H]1c1ccccc1N=[N+]=[N-] | 1.45 | -0.174 (inactive) | -0.182 (inactive) | -0.336 (inactive) | 3.09 | -0.115 (inactive) | 0.591 | -0.0404 | 1.11 | 0.171
14 | C[C@@H]1ON(c2cccc(C(=O)OC(C)(C)C)c2)[C@H](c2ccc(Br)cc2)[C@H]1C(=O)N1C(=O)OC[C@H]1Cc1ccccc1 | 1.54 | 0.912 (inactive) | 1.38 (inactive) | 0.528 (inactive) | 1.5 | -0.448 (inactive) | -0.0408 | 0.57 | 1.12 | -0.0039
15 | O=C1NCC(=O)N2[C@@H]1C[C@@H](C(=O)O)[C@H]2c1cccc(OCCO)c1 | 1.54 | -0.215 (inactive) | -14.2 (active) | 0.273 (inactive) | 4.93 | 0.0664 (inactive) | 1.81 | 2.31 | 1.03 | 1.41
16 | CN1C(=O)C2C=CC(C(O)c3ccc(I)cc3)N(N3CCCCC3)C2C1=O (stereo not given) | 1.55 | 0.276 (inactive) | -1.13 (inactive) | -0.0412 (inactive) | 3.36 | -1.74 (inactive) | 0.583 | 0.282 | 1.04 | 0.0747
17 | C#CCN(CC1=CCCCC1)[C@H](c1ccccc1Br)[C@@H](O)Cc1ccccc1 | 0.249 | 0.119 (inactive) | -4.79 (inactive) | -0.655 (inactive) | 1.04 | 1.79 (inactive) | -0.0724 | -0.51 | -0.721 | -0.356
18 | CCCC[C@@H]1C[C@H]1[C@@H](NC(=O)c1ccco1)c1ccc(C(=O)OC)cc1 | 0.488 | -0.152 (inactive) | -1.61 (inactive) | 0.06 (inactive) | 1.93 | -1.53 (inactive) | 0.0258 | -1.2 | -0.64 | -0.171
19 | C=C(/C(=C/C[C@@H](OC(C)=O)c1ccc(OCCO)cc1)c1cnc2ccccc2c1)C(C)C | 1.26 | -0.0424 (inactive) | -1.56 (inactive) | -0.234 (inactive) | 1.06 | 0.762 (inactive) | -0.197 | 0.655 | 0.676 | -0.146
20 | COC(=O)[C@@]1(Cc2ccc(OC)cc2)[C@H]2c3cc(C(=O)N4CCCC4)n(Cc4ccccc4)c3C[C@H]2CN1C(=O)c1ccccc1 | 0.678 | -0.183 (inactive) | 0.657 (inactive) | 1.12 (inactive) | 3.37 | -0.801 (inactive) | 1.62 | -0.242 | 1.05 | 1.25
21 | CC(C)c1ccc(NN2C(C(O)c3cc(C(F)(F)F)cc(C(F)(F)F)c3)C=CC3C(=O)N(c4ccccc4)C(=O)C32)cc1 (stereo not given) | 0.353 | 0.89 (inactive) | 0.183 (inactive) | 3.38 (inactive) | 3.22 | -2.08 (inactive) | -0.0831 | -0.722 | 0.245 | -0.152
22 | CN1C(=O)C2C=CC(C(O)c3ccccc3)N(Nc3ccccc3)C2C1=O (stereo not given) | 0.47 | -0.124 (inactive) | 0.807 (inactive) | 0.646 (inactive) | 2.71 | -1.79 (inactive) | 0.0105 | -1.09 | -0.557 | -0.0828
23 | CN1C(=O)[C@]2(Cc3ccccc3)N=C(c3ccc(OCCCO)cc3)O[C@@H]2c2ccccc21 | 1.55 | -0.112 (inactive) | -3.36 (inactive) | 2.26 (inactive) | 3.14 | -0.538 (inactive) | -0.0354 | 1.34 | 0.845 | 0.0492
24 | COCCCNC(=O)[C@@]1(Cc2ccccc2N=[N+]=[N-])N=C(c2ccc(OCCCO)cc2)O[C@H]1c1ccccc1N=[N+]=[N-] | 1.56 | 0.253 (inactive) | -0.143 (inactive) | 2.01 (inactive) | 3.27 | -0.27 (inactive) | 0.23 | 0.0556 | 1.1 | 0.0507
25 | CN1C(=O)C2C=CC(C(O)c3ccc(-c4ccccc4)s3)N(N(c3ccccc3)c3ccccc3)C2C1=O (stereo not given) | 0.668 | 0.187 (inactive) | 0.947 (inactive) | 1.33 (inactive) | 1.93 | -0.422 (inactive) | 0.164 | -0.132 | 1.12 | -0.0003
26 | [N-]=[N+]=NCc1ccccc1C[C@]1(C(=O)NCC(O)CO)N=C(c2ccc(OCCCO)cc2)O[C@H]1c1ccccc1 (stereo not given in full) | -0.434 | -0.0234 (inactive) | 0.559 (inactive) | -1.04 (inactive) | 2.62 | 0.478 (inactive) | 0.38 | -0.918 | -1.29 | -0.0758
27 | COCCOC(=O)N1C(=O)[C@@]2(c3cc(C#CC4=CCCCC4)ccc31)[C@H](C(=O)N1CCc3cc(OC)c(OC)cc3C1)[C@H]1C(=O)O[C@H](c3ccccc3)[C@H](c3ccccc3)N1[C@@H]2c1ccc(OCCO)cc1 | 1.55 | 1.34 (inactive) | 0.713 (inactive) | 3.16 (inactive) | 2.49 | -0.217 (inactive) | -0.119 | 0.916 | 1.09 | -0.0357
28 | C[N+](C)(C)CCCC[C@@H]1NC(=O)[C@@H]2C[C@H](C(=O)NCCCCCN)[C@H](c3cccc(OCCO)c3)N2C1=O | 1.28 | -0.465 (inactive) | -2.09 (inactive) | 0.371 (inactive) | 2.15 | -0.291 (inactive) | 0.231 | -0.0236 | 0.182 | -0.0037
29 | CCOC(=O)C[C@H]1[C@H](OC(=O)c2cc3ccccc3oc2=O)[C@@H](NC(=O)C2CCCCC2)c2cc(OCCCO)ccc2N1C(=O)c1ccccc1 | 0.633 | -0.415 (inactive) | -0.894 (inactive) | -0.0843 (inactive) | 1.45 | 2.03 (inactive) | -0.0668 | 0.844 | 0.615 | 0.25
